# High-throughput results as filed in PubChem BioAssay.
# Hits are enriched below; roughly 8% of the tested compounds scored in any of these assays.
# MCF10A rereplic = A quantitative high throughput screen for small molecules that induce DNA re-replication in MCF 10a normal breast cells; MCF 10A DNA re-replication, Hoechst nuclear intensity, 48 h; Potency, µM (doses to about 46.1 µM), inactives show at the top dose activity, positive = re-replication, most hits filed as activators; 350,000 compounds, 2.9% hits; further: % of control where 0% means no effect; nearly all actives have a fitted effect of over 50% in size
# KB-3-1 tox = qHTS assay for MDR1-selective chemotherapeutics: Primary screen using the parental adenocarcinoma cell KB-3-1; KB-3-1 viability, CellTiter-Glo ATP luminescence, 72 h; 400,000 compounds, 1.4% hits; AID 1347075, 2019; Potency, µM (series often up to 46.1 µM), most hits filed as cytotoxic; further: on the % scale 0 is the no-effect control and ±100 the full control effect; nearly all actives have a fitted effect of over 60% in size
#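 72 h, 37 °C compound treatment of KB-3-1 parental cells; CellTiter-Glo added, 10 min, luminescence read. Data corrected against DMSO-only plates and normalized before curve fitting.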
# SW480 rereplic = A quantitative high throughput screen for small molecules that induce DNA re-replication in SW480 colon adenocarcinoma cells. SW480 DNA re-replication, Hoechst DNA content imaging, 48 h. 340,000 compounds, 1.8% hits. Potency, µM (top dose mostly 46.1 µM), for the others: top-dose re-replication activation, hits mostly activators; further: % of control where 0% means no effect; nearly all actives have a fitted effect of over 55% in size
#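 250 cells/well; 23 nL cpd via pin tool; 48 hr, 37 C, 5% CO2; Hoechst 40 min; imager read of total nuclear intensity, ex 405/em 500-530 nm.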
# KB-V1 cytotox = qHTS assay for MDR1-selective chemotherapeutics: Primary screen using the drug-selected MDR subline cells KB-V1; KB-V1 MDR cells viability, CellTiter-Glo, 72 h; Potency, µM (doses to about 46.1 µM), actives largely listed as cytotoxic; 400,000 compounds, 3.4% hits; further: on the % scale 0 is the no-effect control and ±100 the full control effect; nearly all actives have a fitted effect of over 60% in size
#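 Drug-selected KB-V1 cells, grown in DMEM lacking phenol red with 10% FBS, receive compound titrations; after three days at 37 degrees C, surviving cell ATP is quantified by CellTiter-Glo luminescence and responses normalized and curve-fitted.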
# HT1080 IDH1KD tx = qHTS for induction of synthetic lethality in tumor cells producing 2HG: qHTS for the HT-1080-IDH1KD cell line; HT-1080 IDH1 knockdown viability, ATP luminescence, 48 h; Potency, µM (titrated, usually from 46.1 µM), for inactives: top-dose activity, negative = toxicity, actives largely listed as cytotoxic; 360,000 compounds, 2% hits; AID 686971, 2013;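 further: 0% = DMSO wells and -100% = cell-free medium wells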
#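 After a 2 h attachment period, IDH1KD HT-1080 cells took pin-transferred compound for 48 h at 37 °C; ATP-based luminescence after 10 min room-temperature reagent incubation reported viability.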
# HT1080-NT tox = qHTS for induction of synthetic lethality in tumor cells producing 2HG: qHTS for the HT-1080-NT fibrosarcoma cell line | HT-1080-NT fibrosarcoma viability, CellTiter-Glo ATP luminescence, 48 h | Potency, µM (doses to about 46.1 µM), inactives show at the highest dose activity, negative = less viability, actives largely listed as cytotoxic | 360,000 compounds, 1.6% hits;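 further: NT is the 2HG producing partner of a matched IDH1 knockdown line; 0% = DMSO-treated cells and -100% = media-only wells without cells; nearly all actives have a fitted effect of over 55% in size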
#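 Read-out is CellTiter-Glo luminescence after 10 minutes at room temperature, following 48 hours' compound treatment of HT-1080-NT cells (750 cells/well, RPMI, 5% FBS, 37 degrees C).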
# Numbers without * were called inactive; i = inactive; u = inconclusive; x = not tested or not shown; ! = not active in a repeat; [ ] = another dose, or the depositor's remark. The call rests on the fitted dose curve; in most records, active means well fitted curve in the direction sought with a large enough effect; inconclusive means small, poorly fitted or top-dose-only effect, or another doubt; inactive means no such curve, though single readings can be large; an effect the other way counts as inactive or inconclusive. Potency means the concentration at half of the fitted maximal effect.
SMILES,MCF10A rereplic,KB-3-1 tox,SW480 rereplic,KB-V1 cytotox,HT1080 IDH1KD tx,HT1080-NT tox
O=C(/C=C/c1ccco1)NC(=S)Nc1ccc(N2CCCC2)cc1,21µM*,u,u,u,u,u
CCOc1nc(NC(=O)NS(=O)(=O)Oc2cccc(Cl)c2)nc(-c2ccccc2)n1,7%,0.0016µM*!,2%,i,20%,1%
Cc1ccc(CN2CCSc3ccc(C(=O)NCC(C)c4ccccc4)cc32)cc1 (configuration not stated),x,i,x,i,x,x
Cc1ccc(C)c(OCc2cc(C(=O)N(C)Cc3nccn3C)no2)c1,16%,i,0%,13µM*,0%,-17%
COC(=O)c1[nH]c2ccccc2c1NC(=O)CN1CCN(c2cccc(OC)c2)C(C)C1 (configuration not stated),20%,18µM*,8%,u,u,-19%
CCCN(CCC)C(=O)CC(c1ccccc1)c1cc(C)ccc1O (configuration not stated),u,i,9%,u,u,u
O=[N+]([O-])c1ccc(S(=O)(=O)Nc2nc3ccccc3nc2Nc2ccccc2)cc1,10%,i,13%,5.2µM*,0%,6%
O=c1cc(-c2ccccc2)nc(/C=C/c2ccccc2)[nH]1,18µM*,i,u,i,1%,4%
O=C(c1ccccc1)N1CCN(C(=O)c2ccncc2)CC1,0%,i,-4%,i,0%,9%
CCOc1ccccc1/C=N/n1c(C2CCCCC2)n[nH]c1=S,26µM*,i,6%,i,4%,3%
Cc1ccc(NC(=O)c2ccnc(C(C)(C)C)c2)cc1,10%,u,-2%,i,8%,12%
CCCCC(=O)Nc1ccc(F)c(Cl)c1,0%,i,3%,i,6%,12%
COc1ccc(N(CC(=O)Nc2cccc(C)c2)S(=O)(=O)c2c(C)noc2C)cc1,5%,i,3%,i,3%,3%
COc1ccc(-c2cc(C(=O)Nc3c(C)nn(Cc4ccccc4Cl)c3C)no2)cc1,10µM*,i,8%,i,-21%,2%[9.24 µM]
N#Cc1cc2nc(O)c(O)nc2cc1[N+](=O)[O-],-4%,i,8%,i,-1%,-1%
O=C(Nc1ccc(S(=O)(=O)Nc2cnc3ccccc3n2)cc1)c1ccc(F)cc1,-5%,i,7.3µM*,i,-27%,-3%
CCc1ccc(C(=O)OCC(=O)N(CCOC)c2c(N)n(Cc3ccccc3)c(=O)[nH]c2=O)cc1,1%,i,-3%,i,7%,1%
Cc1[nH]n(-c2ccccc2)c(=O)c1/C=N/NC(=O)C(C)C,21%,i,8%,i,-24%,-8%
COc1ccc(/C=C(/NC(=O)c2ccccc2)C(=O)N2CCCCC2)cc1,-2%,i,-20%,i,-6%,-1%
CCN(CC)S(=O)(=O)c1ccc(N(C)C)c(NC(=O)CC(NC(C)=O)c2ccccc2)c1 (configuration not stated),0%,i,5%[1.84 µM],i,0%,-2%
Cc1ccc(S(=O)(=O)Nc2ncnc3sc(C)c(C)c23)cc1,u,u,-4%,3.7µM*,5%,-2%
CCc1ccc(NC(=O)COc2ccc(/C=C(/C#N)c3nc4ccccc4[nH]3)cc2OC)cc1,u,1.5µM*,u,u,u,u
COC(=O)c1[nH]c2ccc(C)cc2c1NC(=O)NC1CCCCC1,-1%,i,-3%,i,-28%,-3%
O=C(NCCCn1ccnc1)c1cn(-c2ccccc2)nc1-c1ccccc1,-13%,i,2%,i,u,4%
Cc1ccc(-n2c(SCC(N)=O)nc3c(c2=O)C2(CCCC2)Cc2ccccc2-3)cc1,u,u,0%,10µM*,-4%,-6%
SMILES,MCF10A rereplic,KB-3-1 tox,SW480 rereplic,KB-V1 cytotox,HT1080 IDH1KD tx,HT1080-NT tox
Cc1occc1C(=O)Nc1cccc(C(F)(F)F)c1,2%,i,-2%,i,11%,4%
COc1ccc(C(NC(=O)C2C3C=CC(C3)C2C(=O)O)c2ccccc2)cc1 (configuration not stated),-7%,i,u,i,-1%,-10%
COc1cccc(/C=N\n2c(C)nnc2C)c1OC,1%,i,-3%,i,4%,4%
COc1ccc(NC(=O)COc2cccc3c2CCN(Cc2cccnc2)C3=O)c(OC)c1,-4%,i,u,5.2µM*,-16%,-6%
COc1cc(C2=NOC(C(=O)NC3CCCCC3)C2)cc(OC)c1OC (configuration not stated),1%,i,0%,9.2µM*,-6%,-4%
CCNC(=O)[C@@H]1CCCN1C(=O)[C@H](CCCN=C(N)N)NC(=O)[C@H](CC(C)C)NC(=O)[C@@H](Cc1c[nH]c2ccccc12)NC(=O)[C@H](Cc1ccc(O)cc1)NC(=O)[C@H](CO)NC(=O)[C@H](Cc1c[nH]c2ccccc12)NC(=O)[C@H](Cc1cnc[nH]1)NC(=O)[C@@H]1CCC(=O)N1,30µM*,x,u,x,x,x
CC1CN(c2ncnc3c2c(-c2ccccc2)cn3-c2ccc(F)cc2)CC(C)O1 (configuration not stated),u,i,2%,u,u,u
CN(CC(=O)N1CCN(c2cccc(Cl)c2)CC1)S(=O)(=O)c1cnc[nH]1,-2%,i,-48%,i,5%,6%
NC(=O)c1cccc(-c2ccnc3c2CC(C(=O)NCCc2ccccc2)O3)c1 (configuration not stated),x,u,x,i,7.3µM*,u
O=S(=O)(c1ccc2c(c1)OCCO2)N1CCC(c2nc3ccccc3[nH]2)CC1,3%,u,-2%,15µM*,u,-5%
CCc1cc(-c2n[nH]c(=S)n2CC)cs1,5%,u,0%,u,2%,1%
CN(C)c1ccc(C=NNC(=O)c2cccc3ccccc23)c(Cl)c1,18%,5.2µM*,18µM*,3.7µM*,u,u
O=C(CCNS(=O)(=O)c1ccccc1F)NCc1ccc2c(c1)OCO2,8%,i,-2%,i,10%,18%
